PubChem BioAssay (Tox21)
Records with an inconclusive call do not appear. Activity calls are given as the source filed them. Unless noted, the call rests on the fitted dose curve; in most records, active means well fitted curve in the direction sought with a large enough effect in the repeat runs; inconclusive means weak or mixed curves; inactive means no such curve, though single readings can be large; an effect the other way counts as inactive or inconclusive.

Experiments:
[1] = qHTS assay to identify small molecule antagonists of the progesterone receptor (PR) signaling pathway - cell viability counter screen (AID 1346798); further: nearly all actives have a fitted effect of over 50% in size; further: potency means the concentration at half of the fitted maximal effect
Procedure, shortened: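 CellTiter-Glo luminescence; PR-UAS-bla HEK293T, 3,000 cells/well; compound + R5020, 16 hr, 37C/5% CO2; 30 min RT before read.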

[2] = qHTS assay to identify small molecule agonists of the progesterone receptor (PR) signaling pathway - cell viability counter screen (AID 1346799; calls by dose curve; further: nearly all actives have a fitted effect of over 45% in size; further: potency means the concentration at half of the fitted maximal effect)
Procedure, shortened: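 In parallel with the beta-lactamase readout, cytotoxicity toward PR-UAS-bla HEK293T cells was measured by CellTiter-Glo luminescence following 16 hr compound incubation in 2% charcoal-stripped FBS medium.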

[3] = qHTS assay to identify small molecule antagonists of the TGF-beta/Smad signaling pathway - cell viability counter screen (AID 1346824); further: nearly all actives have a fitted effect of over 50% in size
Procedure, shortened: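 Cytotoxicity counter-screen run in the same wells as the beta-lactamase Smad reporter read: CellTiter-Glo luminescence after 30 min at room temperature. HEK 293T SBE-bla cells had 5 hr compound exposure at 37 C with TGF-beta1 (0.25 ng/mL stock).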

[4] = qHTS assay to identify small molecule agonists of the TGF-beta/Smad signaling pathway - cell viability counter screen (AID 1346829); further: top concentration of the series differs between compounds; nearly all actives have a fitted effect of over 45% in size
Procedure, shortened: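 CellTiter-Glo luminescence readout; SBE-bla HEK 293T cells, overnight plating, compound 5 hr at 37 C/5% CO2, then bla substrate 2 hr RT, then CellTiter-Glo 30 min RT.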

[5] = qHTS assay to identify small molecule agonists of the TGF-beta/Smad signaling pathway (AID 1346859; active means well fitted activation curve with a large enough effect in the signal ratio in the repeat runs, not every such curve was filed as active; the % refers to the signal ratio; further: series mostly up to about 77 µM)
Procedure, shortened: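 After overnight seeding, SBE-bla HEK 293T cells are dosed with compounds in DMSO and kept 5 hr at 37 C, 5% CO2. LiveBLAzer-type FRET substrate is then applied for 2 hr at room temperature.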

[6] = target: Thyrotropin-releasing hormone receptor (Homo sapiens) (UniProt P34981); test: qHTS assay to identify small molecule antagonists of the thyrotropin-releasing hormone receptor (TRHR) signaling pathway (AID 1346877; active means well fitted inhibition curve with a large enough effect in the repeat runs, not every such curve was filed as active; further: series mostly up to about 51 µM)
Thyrotropin-releasing hormone receptor (Homo sapiens), sequence (P34981 whole entry, looked up): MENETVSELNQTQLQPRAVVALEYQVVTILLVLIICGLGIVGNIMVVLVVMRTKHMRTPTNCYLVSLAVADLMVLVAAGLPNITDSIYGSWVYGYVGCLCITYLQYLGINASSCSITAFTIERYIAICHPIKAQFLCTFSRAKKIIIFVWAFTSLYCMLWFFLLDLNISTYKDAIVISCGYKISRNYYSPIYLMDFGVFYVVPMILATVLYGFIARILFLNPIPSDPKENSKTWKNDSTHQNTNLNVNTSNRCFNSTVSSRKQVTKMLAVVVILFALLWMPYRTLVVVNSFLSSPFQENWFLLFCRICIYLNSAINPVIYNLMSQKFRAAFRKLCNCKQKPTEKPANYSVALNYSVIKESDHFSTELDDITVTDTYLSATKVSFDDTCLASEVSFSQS
Procedure, shortened: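 Overnight-plated (18 h, 37 °C) HEK293 cells expressing TRHR were dye-loaded 2 h, treated with compound, then stimulated with TRH at 1 nM final. Fluorescence intensity was captured every second for 3 min.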

[7] = target: Thyrotropin-releasing hormone receptor (Homo sapiens) (UniProt P34981); test: qHTS assay to identify small molecule agonists of the thyrotropin-releasing hormone receptor (TRHR) signaling pathway (AID 1346891; calls by dose curve;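 further: HEK293 cells expressing TRHR with calcium dye readout; series mostly up to about 58 µM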)
Procedure, shortened: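 Compounds were tested as agonists at 15 concentrations, in triplicate, on TRHR-Hek293 cells; calcium-sensitive dye fluorescence was recorded for 3 min following addition.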

[8] = Caspase-3/7 induction in HepG2 cells by small molecules, qHTS assay (AID 1346978); further: nearly all actives have a fitted effect of over 15% in size; further: potency means the concentration at half of the fitted maximal effect
Procedure, shortened: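 Caspase-3/7 induction was measured by Caspase-Glo 3/7 luminescence (30 min, room temperature) after a 17 hr compound exposure of wild-type HepG2 cells seeded at 2,000 per well and pre-incubated 5 hr.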

[9] = Caspase-3/7 induction in CHO-K1 cells by small molecules, qHTS cell viability counter screen (AID 1346979); further: nearly all actives have a fitted effect of over 35% in size; further: potency means the concentration at half of the fitted maximal effect
Procedure, shortened: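 Viability readout by fluorescence (CellTiter-Fluor) on wild-type CHO-K1 cells exposed for 16hr at 37C and 5% CO2 to compounds delivered in DMSO; reagent incubated 1hr before reading.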

[10] = Caspase-3/7 induction in CHO-K1 cells by small molecules, qHTS assay (AID 1346980); further: nearly all actives have a fitted effect of over 15% in size; further: potency means the concentration at half of the fitted maximal effect
Procedure, shortened: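 Luminescent Caspase-Glo 3/7 read (30min, room temperature) quantified apoptosis induction. Cells were wild-type CHO-K1, treated with compound for 17hr at 37 C and 5% CO2.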

[11] = target: Nuclear receptor subfamily 1 group I member 2 (Homo sapiens) (UniProt O75469); test: Human pregnane X receptor (PXR) small molecule agonists, qHTS assay (AID 1346982); further: nearly all actives have a fitted effect of over 35% in size; further: potency means the concentration at half of the fitted maximal effect
Nuclear receptor subfamily 1 group I member 2 (Homo sapiens), sequence (O75469 whole entry, looked up): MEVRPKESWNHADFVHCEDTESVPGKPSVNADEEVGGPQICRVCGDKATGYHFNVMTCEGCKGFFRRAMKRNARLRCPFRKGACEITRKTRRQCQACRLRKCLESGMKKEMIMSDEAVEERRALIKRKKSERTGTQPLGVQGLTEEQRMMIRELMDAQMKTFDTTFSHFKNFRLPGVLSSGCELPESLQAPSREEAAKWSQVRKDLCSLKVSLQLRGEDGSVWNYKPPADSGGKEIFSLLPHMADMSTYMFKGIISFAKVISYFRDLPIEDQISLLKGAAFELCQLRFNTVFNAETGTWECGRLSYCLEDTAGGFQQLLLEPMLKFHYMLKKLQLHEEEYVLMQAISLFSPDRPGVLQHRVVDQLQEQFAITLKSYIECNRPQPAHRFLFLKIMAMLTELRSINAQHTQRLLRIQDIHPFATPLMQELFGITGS
Procedure, shortened: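 Stable HepG2 line reporting PXR-mediated CYP3A4 expression via luciferase. Treatment: 24 hr with compounds in DMSO at 37 C. Detection: ONE-Glo luminescence.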

[12] = target: Cytochrome P450 2D6 (Homo sapiens) (UniProt P10635); test: Cytochrome P450 Family 2 Subfamily D Member 6 (CYP2D6) small molecule antagonists: luciferase reporter qHTS assay (AID 1671196); further: nearly all actives have a fitted effect of over 50% in size; further: potency means the concentration at half of the fitted maximal effect
Cytochrome P450 2D6 (Homo sapiens), sequence (P10635 whole entry, looked up): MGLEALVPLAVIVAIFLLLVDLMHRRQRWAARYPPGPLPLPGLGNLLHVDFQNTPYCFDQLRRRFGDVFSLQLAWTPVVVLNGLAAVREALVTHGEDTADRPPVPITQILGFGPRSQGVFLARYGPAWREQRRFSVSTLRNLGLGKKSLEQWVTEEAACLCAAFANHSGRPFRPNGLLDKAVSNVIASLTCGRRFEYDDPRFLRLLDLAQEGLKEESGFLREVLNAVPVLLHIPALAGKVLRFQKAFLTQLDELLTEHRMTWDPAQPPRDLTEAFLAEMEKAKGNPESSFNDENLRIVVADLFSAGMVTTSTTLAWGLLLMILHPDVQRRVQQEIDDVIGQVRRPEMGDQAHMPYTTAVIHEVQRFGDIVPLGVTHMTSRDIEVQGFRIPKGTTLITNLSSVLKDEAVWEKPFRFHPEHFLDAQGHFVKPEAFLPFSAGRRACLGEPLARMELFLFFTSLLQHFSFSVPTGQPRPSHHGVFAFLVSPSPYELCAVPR
Procedure, shortened: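 Chemicals tested for interference with CYP2D6 activity; proluciferin substrate, NADPH regeneration, 1 h at room temperature, luminescent detection.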

[13] = target: Cytochrome P450 2C9 (Homo sapiens) (UniProt P11712); test: Cytochrome P450 Family 2 Subfamily C Member 9 (CYP2C9) small molecule antagonists: luciferase reporter qHTS assay (AID 1671198); further: nearly all actives have a fitted effect of over 50% in size; further: potency means the concentration at half of the fitted maximal effect
Cytochrome P450 2C9 (Homo sapiens), sequence (P11712 whole entry, looked up): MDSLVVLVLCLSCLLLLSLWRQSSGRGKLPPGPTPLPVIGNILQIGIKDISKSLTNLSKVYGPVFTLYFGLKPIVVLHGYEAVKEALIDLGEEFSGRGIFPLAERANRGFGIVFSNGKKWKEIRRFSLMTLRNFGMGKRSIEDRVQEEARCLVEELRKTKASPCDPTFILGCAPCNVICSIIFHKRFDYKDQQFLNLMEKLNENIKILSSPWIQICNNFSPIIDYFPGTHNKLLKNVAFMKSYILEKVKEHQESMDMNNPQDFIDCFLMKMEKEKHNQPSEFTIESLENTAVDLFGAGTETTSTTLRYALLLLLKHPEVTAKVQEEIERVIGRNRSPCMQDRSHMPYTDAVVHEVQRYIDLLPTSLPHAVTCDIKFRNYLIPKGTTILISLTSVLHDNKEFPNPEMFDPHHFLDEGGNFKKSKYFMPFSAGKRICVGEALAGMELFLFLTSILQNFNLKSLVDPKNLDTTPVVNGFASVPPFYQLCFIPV
Procedure, shortened: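 Enzyme-substrate mix preincubated with compound 10 min at room temperature; reaction started with NADPH regeneration solution, 1 h 37C. Luminescent luciferin product read after 20 min detection reagent.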

[14] = Human pregnane X receptor (PXR) small molecule agonists, qHTS cell viability counter screen (AID 1346977); further: nearly all actives have a fitted effect of over 50% in size; further: potency means the concentration at half of the fitted maximal effect
Procedure, shortened: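 Viability counter screen: CellTiter-Fluor signal in PXR-Luc HepG2 cells, 24hr compound exposure, 37C, 5% CO2.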

[15] = Caspase-3/7 induction in HepG2 cells by small molecules, qHTS cell viability counter screen (AID 1346981); further: nearly all actives have a fitted effect of over 30% in size; further: potency means the concentration at half of the fitted maximal effect
Procedure, shortened: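 Treatment of HepG2 cells with DMSO-delivered compounds ran 16 hr at 37 C following a 5-hr pre-incubation of 2,000 cells/well. CellTiter-Fluor fluorescence, read after 1 hr, served as the viability measure in a qHTS format.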

[16] = target: Cytochrome P450 2C19 (Homo sapiens) (UniProt P33261); test: Cytochrome P450 Family 2 Subfamily C Member 19 (CYP2C19) small molecule antagonists: luciferase reporter qHTS assay (AID 1671197); further: nearly all actives have a fitted effect of over 65% in size; further: potency means the concentration at half of the fitted maximal effect
Cytochrome P450 2C19 (Homo sapiens), sequence (P33261 whole entry, looked up): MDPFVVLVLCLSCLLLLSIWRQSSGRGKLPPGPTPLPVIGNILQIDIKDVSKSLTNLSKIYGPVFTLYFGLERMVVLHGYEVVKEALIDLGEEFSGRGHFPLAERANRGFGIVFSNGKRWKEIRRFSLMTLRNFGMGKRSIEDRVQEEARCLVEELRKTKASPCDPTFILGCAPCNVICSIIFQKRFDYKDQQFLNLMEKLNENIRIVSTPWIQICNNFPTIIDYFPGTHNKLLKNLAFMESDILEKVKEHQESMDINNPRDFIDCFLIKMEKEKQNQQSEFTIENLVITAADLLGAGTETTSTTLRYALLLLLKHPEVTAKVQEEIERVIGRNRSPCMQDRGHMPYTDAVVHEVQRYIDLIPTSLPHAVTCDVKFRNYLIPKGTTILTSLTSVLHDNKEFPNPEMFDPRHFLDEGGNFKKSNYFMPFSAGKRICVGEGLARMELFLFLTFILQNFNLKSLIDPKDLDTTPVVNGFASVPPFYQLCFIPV
Procedure, shortened: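 Enzyme-substrate mix with proluciferin substrate (P450-Glo CYP2C19 system) preincubated with compounds 10 min at room temperature; NADPH regeneration solution added, 37C for 1 h; detection reagent stops reaction, luminescence read after 20 min. Ketoconazole positive control.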

[17] = target: Progesterone receptor (Homo sapiens) (UniProt P06401); test: qHTS assay to identify small molecule antagonists of the progesterone receptor (PR) signaling pathway (AID 1346795; active means well fitted inhibition curve with a large enough effect in the signal ratio in the repeat runs, not every such curve was filed as active; the % refers to the signal ratio; further: potency means the concentration at half of the fitted maximal effect)
Progesterone receptor (Homo sapiens), sequence (P06401 whole entry, looked up): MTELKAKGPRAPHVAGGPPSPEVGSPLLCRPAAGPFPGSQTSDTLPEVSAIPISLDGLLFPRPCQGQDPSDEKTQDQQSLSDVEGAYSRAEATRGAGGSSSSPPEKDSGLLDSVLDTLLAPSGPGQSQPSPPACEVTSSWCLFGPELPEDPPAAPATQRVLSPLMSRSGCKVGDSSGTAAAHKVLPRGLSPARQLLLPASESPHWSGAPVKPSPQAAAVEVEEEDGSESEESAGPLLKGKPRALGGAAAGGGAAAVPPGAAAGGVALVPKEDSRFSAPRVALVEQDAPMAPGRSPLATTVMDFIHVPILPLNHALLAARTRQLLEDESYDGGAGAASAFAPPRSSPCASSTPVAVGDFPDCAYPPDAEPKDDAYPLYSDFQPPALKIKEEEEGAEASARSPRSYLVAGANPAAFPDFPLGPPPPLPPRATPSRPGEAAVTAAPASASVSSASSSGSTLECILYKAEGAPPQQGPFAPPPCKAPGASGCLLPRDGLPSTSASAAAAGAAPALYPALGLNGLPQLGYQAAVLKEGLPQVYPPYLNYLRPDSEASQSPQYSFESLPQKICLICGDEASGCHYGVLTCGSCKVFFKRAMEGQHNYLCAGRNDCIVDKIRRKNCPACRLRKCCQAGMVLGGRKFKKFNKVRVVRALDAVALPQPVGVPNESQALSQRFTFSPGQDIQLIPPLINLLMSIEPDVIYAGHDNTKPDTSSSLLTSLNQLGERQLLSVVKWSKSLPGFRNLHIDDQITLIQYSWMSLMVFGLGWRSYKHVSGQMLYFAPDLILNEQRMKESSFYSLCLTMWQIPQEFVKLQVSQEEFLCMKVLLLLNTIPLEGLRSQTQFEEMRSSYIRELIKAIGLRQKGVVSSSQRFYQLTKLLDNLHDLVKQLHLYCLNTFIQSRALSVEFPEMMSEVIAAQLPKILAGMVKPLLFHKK
Procedure, shortened: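 Fluorescence intensity measured 2 hr after adding beta-lactamase FRET substrate to PR-UAS-bla HEK293T cells that had been co-treated 16 hr with compound and 1 nM R5020 (final concentration) in 2% charcoal-stripped FBS.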

[18] = target: Nuclear receptor subfamily 1 group I member 2 (Homo sapiens) (UniProt O75469); test: CYP3A4 induction through human pregnane X receptor (PXR) by small molecules, qHTS assay (AID 1346984); further: nearly all actives have a fitted effect of over 40% in size; further: potency means the concentration at half of the fitted maximal effect
Procedure, shortened: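 After 24 h at 37C with compound, DPX-2 cells (HepG2, co-transfected PXR response element and CYP3A4 promoter-luciferase) got 3uM final P450-Glo Luciferin-IPA for 3 h; One-Glo luminescence followed.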

[19] = target: Nuclear receptor subfamily 1 group I member 2 (Homo sapiens) (UniProt O75469); test: Human pregnane X receptor (PXR) activation by small molecules, qHTS assay (AID 1346985); further: nearly all actives have a fitted effect of over 40% in size
Procedure, shortened: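 DPX-2 cells (HepG2 co-transfected with a PXR response element and a CYP3A4-promoter luciferase construct) were seeded at 2,000 per well, rested 5 hr at 37C, then exposed to DMSO-dissolved compounds for 24 hr. Activation was read as luciferase luminescence.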

Measured: Potency

Nc1cc(Cl)c([N+](=O)[O-])cc1O
active: [9] 68 µM | [11] 54 µM | [13] 31.5 µM
inactive: [1] | [2] | [3] | [4] | [5] | [6] | [7] | [8] | [10] | [12]

CS(C)(=O)=O
inactive: [1] | [2] | [3] | [4] | [5] | [6] | [7] | [14] | [8] | [9] | [10] | [15] | [11] | [12] | [16] | [13]

Cc1ccc(O)cn1
inactive: [1] | [2] | [3] | [4] | [5] | [6] | [7] | [14] | [8] | [9] | [10] | [15] | [11] | [16] | [13]

COc1ccc2sc(C(=O)Nc3nnn[nH]3)c(OC(C)C)c2c1
active: [17] 54.3 µM | [14] 24.2 µM | [9] 38.4 µM | [13] 22.4 µM
inactive: [3] | [4] | [8] | [10] | [12]

COc1cc(C(=O)NS(=O)(=O)c2ccccc2C)ccc1Cc1cn(C)c2ccc(NC(=O)OC3CCCC3)cc12
inactive: [1] | [2] | [3] | [4] | [5] | [6] | [7] | [14] | [8] | [10] | [15] | [12] | [16]
active: [13] 15.5 µM

O=Nc1ccc(NO)cc1
inactive: [1] | [2] | [3] | [4] | [5] | [6] | [7] | [14] | [8] | [10] | [12] | [13]

CCOC(=O)[C@@](C)(N)Cc1ccc(O)c(O)c1
active: [12] 8.71 µM
inactive: [17] | [3] | [4] | [6] | [7] | [14] | [8] | [10] | [15] | [11] | [18] | [19] | [13]

C/C=C/C(=O)Oc1c(CCCCCC(C)C)cc([N+](=O)[O-])cc1[N+](=O)[O-]
inactive: [6] | [7] | [12]
active: [17] 19.3 µM | [14] 15.4 µM | [9] 15.4 µM | [10] 48.6 µM | [15] 27.3 µM | [11] 21.7 µM | [16] 35.6 µM | [13] 2.52 µM

CC(C(O)c1ccccc1)N(C)CCOC(c1ccccc1)c1ccccc1 (stereo unspecified)
active: [17] 23.7 µM | [14] 29.8 µM | [11] 7.5 µM | [12] 0.174 µM | [16] 7.76 µM | [13] 17.4 µM
inactive: [4] | [6] | [7] | [10]

CCN(CC)CCOC(=O)C1(C2CCCCC2)CCCCC1
inactive: [17] | [5] | [6] | [7] | [16] | [13]
active: [11] 8.41 µM

C=C(C)C(=O)OCCC[Si](Cl)(Cl)Cl
inactive: [17] | [3] | [4] | [14] | [8] | [9] | [10] | [15]
active: [16] 80.4 µM | [13] 22.7 µM

COC(=O)CC(C)CCC=C(C)C (stereo unspecified)
inactive: [1] | [2] | [3] | [4] | [5] | [6] | [7] | [14] | [8] | [9] | [10] | [15] | [11] | [12] | [16] | [13]

O=C1c2c(O)ccc(O)c2C(=O)c2c(NCCNCCO)ccc(NCCNCCO)c21
inactive: [3] | [6] | [7] | [10]
active: [17] 3.35 µM | [14] 4.22 µM | [8] 4.22 µM | [9] 10.6 µM | [15] 11.9 µM

CCNc1nc(NC(C)CC)nc(OC)n1 (stereo unspecified)
active: [11] 24.3 µM | [16] 7.96 µM
inactive: [1] | [2] | [3] | [4] | [5] | [6] | [7] | [14] | [8] | [9] | [10] | [15] | [12] | [13]

CCc1ccc(C)nc1
inactive: [1] | [2] | [3] | [4] | [5] | [14] | [8] | [10] | [15] | [12] | [16] | [13]

COc1cccc(CCc2ccccc2OCC(CN(C)C)OC(=O)CCC(=O)O)c1 (stereo unspecified)
active: [1] 13.3 µM | [2] 2.98 µM | [14] 26.6 µM | [18] 12.6 µM | [12] 0.692 µM | [16] 34.7 µM
inactive: [3] | [4] | [5] | [6] | [7] | [8] | [9] | [10] | [15] | [11] | [13]
